# RXFP1 ag = qHTS Assay for Agonists of the Relaxin Receptor RXFP1; Relaxin receptor 1 (Homo sapiens), Q9HBX9; HEK293T-RXFP1 cAMP TR-FRET, 30 min; response scale: percent of porcine relaxin response, buffer zero; Potency, µM (series often up to 57.5 µM), inactives show top-dose activation, most hits filed as activators; hit rate 0.3% among 370,000; AID 2676, 2010; active = well fitted activation curve with a large enough effect; inconclusive = small, poorly fitted or top-dose-only effect; note: potency is the fitted concentration of half-maximal effect; nearly all actives have a fitted effect of over 60% in size
#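 Agonist response is measured as cAMP accumulation in an RXFP1-transfected HEK293T line under PDE4 inhibition. Values are scaled between buffer-only and 29 nM porcine relaxin, and EC50s come from standard Hill equation fits.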
# KCNH2 3.1 block = qHTS for Inhibitors of KCHN2 3.1: Mutant qHTS | Potassium voltage-gated channel subfamily H member 2, brain isoform KCNH2 3.1 (human) | U2OS KCNH2 3.1, thallium flux FluxOr; stronger effect = lower value | activity change, % (tested at about 1.8 µM) | hit rate 0.95% among 340,000 | AID 720553, 2013;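 active = maximum activity change below -70%; inconclusive = maximum activity change from -70% to -50%; inactive = maximum activity change above -50%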;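 note: thallium influx rate constant from kinetic fluorescence after stimulation buffer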
#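 Kinetic fluorescence (2 min after stimulation buffer) measures Tl+ influx through KCNH2 3.1 expressed by viral transduction in U2OS cells; the rate constant is normalized against DMSO controls serving as positive and negative references.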
# KCNH2 WT inh = qHTS for Inhibitors of KCHN2 3.1: Wildtype qHTS; activity change, % at 1.84 µM; U2OS, BacMam KCNH2, thallium flux FluxOr; stronger effect = lower value; Voltage-gated inwardly rectifying potassium channel KCNH2 (Homo sapiens), Q12809; hit rate 0.37% among 340,000;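 active = maximum activity change below -70%; inconclusive = maximum activity change between -70% and -50%; inactive = maximum activity change above -50%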
# Target sequence (Q12809 whole entry, looked up): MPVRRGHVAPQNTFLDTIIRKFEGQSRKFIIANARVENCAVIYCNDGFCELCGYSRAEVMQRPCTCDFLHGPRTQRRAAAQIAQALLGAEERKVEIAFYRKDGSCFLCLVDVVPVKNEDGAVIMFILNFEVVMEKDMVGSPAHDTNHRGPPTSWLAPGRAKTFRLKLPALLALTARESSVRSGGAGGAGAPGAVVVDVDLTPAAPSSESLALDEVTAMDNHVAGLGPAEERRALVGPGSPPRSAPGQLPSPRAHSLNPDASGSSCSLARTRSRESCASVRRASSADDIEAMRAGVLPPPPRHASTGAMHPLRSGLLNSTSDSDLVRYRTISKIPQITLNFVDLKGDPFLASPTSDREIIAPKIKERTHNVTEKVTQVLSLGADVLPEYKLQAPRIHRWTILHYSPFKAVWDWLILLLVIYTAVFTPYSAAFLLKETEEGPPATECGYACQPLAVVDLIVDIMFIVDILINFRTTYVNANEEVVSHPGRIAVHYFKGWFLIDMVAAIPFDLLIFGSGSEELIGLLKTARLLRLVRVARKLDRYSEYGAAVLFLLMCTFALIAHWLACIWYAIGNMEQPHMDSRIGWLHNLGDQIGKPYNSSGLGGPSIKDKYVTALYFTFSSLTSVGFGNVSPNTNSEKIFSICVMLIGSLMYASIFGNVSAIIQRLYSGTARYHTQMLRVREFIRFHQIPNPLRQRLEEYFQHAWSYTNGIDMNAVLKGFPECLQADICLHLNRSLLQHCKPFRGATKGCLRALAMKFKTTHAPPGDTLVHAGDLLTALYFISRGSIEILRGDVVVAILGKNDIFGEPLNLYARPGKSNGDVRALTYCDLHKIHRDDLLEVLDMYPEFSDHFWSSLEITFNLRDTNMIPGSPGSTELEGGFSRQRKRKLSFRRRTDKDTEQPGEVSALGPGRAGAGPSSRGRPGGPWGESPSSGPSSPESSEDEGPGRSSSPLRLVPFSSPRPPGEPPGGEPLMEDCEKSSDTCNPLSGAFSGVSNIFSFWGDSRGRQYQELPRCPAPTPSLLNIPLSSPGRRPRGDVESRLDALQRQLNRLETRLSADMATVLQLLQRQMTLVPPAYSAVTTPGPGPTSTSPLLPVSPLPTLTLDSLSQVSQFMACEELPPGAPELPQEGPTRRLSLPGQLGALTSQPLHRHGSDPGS
#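 U2OS cells transduced with wild-type KCNH2 virus are loaded with FluxOr dye for 45 min, and thallium flux is measured in kinetic reads before and after stimulation buffer. Rate constants are normalized to DMSO controls.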
# RXFP1 antag = qHTS Assay for Antagonists of the Relaxin Receptor RXFP1. Relaxin receptor 1 (Homo sapiens), Q9HBX9. HEK293-RXFP1, relaxin-stimulated cAMP HTRF, 30 min; stronger effect = lower value. activity change, negative = inhibition, % at 57.5 µM. hit rate 0.59% among 350,000. AID 1259400, 2018;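 active = activity change of -60% or lower, but not beyond a set lower limit; inconclusive = change between -60% and -40%, or beyond the set limit; inactive = change above -40%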
# pAkt inh = HTS Assay for Inhibitors of Akt Phophorylation: Primary Screen; AID 651550, 2012; activity change, % for hits at 50 µM; Neuro2A IGF-stimulated pAkt S473 HTRF, 20 min; stronger effect = lower value; hit rate 0.32% among 360,000; in the data active = activity change below about -80%; inconclusive = mostly about -51% to -80%
#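 Neuro2A cells (4,500/well, DMEM with 0.5% FBS) were treated with compound at a single 50 µM final concentration, stimulated with 6 nM IGF for 20 min at 37 °C, and lysed. Phospho-Akt Ser473 was read by HTRF as 665/615 ratio ×10^4.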
# Starred values were filed as active, the others as inactive; i = inactive; ? = inconclusive; . = no result shown. A selection: hits, their analogues and other compounds. The true share with any hit is near 1.7%. % is set by controls: 0 for no effect and ±100 for the full control effect.
SMILES,RXFP1 ag,KCNH2 3.1 block,KCNH2 WT inh,RXFP1 antag,pAkt inh
NCC12CC3CC(C1)CC(CN)(C3)C2,1%,4,7,-13,i
COc1cccc(OC)c1OCCCCN1CCCC1,2%,-16,-1,0,i
Cc1cc(C)n(-c2cc(Cl)cc(Cl)c2)c(=O)c1C#N,2%,-16,-6,-3,.
Cn1nc(C(C)(C)C)cc1C(=O)N1CCCCC1c1cc(C(=O)N2CCOCC2)no1 (stereo not drawn),.,.,.,.,i
CCC(C)c1ccc(NC(=S)NCc2cccnc2)cc1 (stereo not drawn),-1%,-94*,1,2,i
N#Cc1cc(-c2ccccc2)cnc1Sc1ccc(Cl)cc1,-1%,-20,-5,-11,i
O=C(Nc1c(C(=O)N2CCC(N3CCCCC3)CC2)oc2ccccc12)c1ccc(F)cc1,1%,?,-5,8,i
CCOc1ccc(C(=O)Nc2ccc(NC(=O)c3ccco3)c(Cl)c2)cc1Br,?,-81*,-12,-19,i
Cc1ccc(S(=O)(=O)NCCC(=O)NC(C)c2ccccc2)cc1 (stereo not drawn),-2%,-5,6,19,i
COc1ccc(OCCn2c(C)nc3ccccc32)cc1,.,1,-1,2,i
Cc1ccnc(Nc2nc(-c3ccc(F)cc3)cs2)c1,0%,-15,-5,-66*,i
COc1ccc(C(CNC(=O)C(CCSC)NC(=O)c2ccccc2Cl)N2CCCC2)cc1 (stereo not drawn),1%,-10,10,7,i
O=C(CSc1cccc[n+]1[O-])Nc1ccc(C(F)(F)F)cc1[N+](=O)[O-],1%,-9,-4,11,i
O=C(O)CCC(=O)N1CCc2cc(S(=O)(=O)N3CCN(c4ccc(F)cc4)CC3)ccc21,-1%,-101*,-3,6,i
CCCCC(C)Sc1nc2c([nH]1)c(=S)n(C)c(=O)n2C (stereo not drawn),.,?,-144*,-39,i
Fc1ccc(-n2cc(CNCCc3ccccn3)c(-c3ccccc3Cl)n2)cc1,-1%,-115*,-47,-7,i
O=C(NCCC(=O)N1CCN(c2ccccc2O)CC1)c1ccc(Br)cc1,0%,3,3,6,i
Cc1cccc(N2CCN(S(=O)(=O)c3ccc4c(c3)CC(=O)N4C)CC2)c1C,1%,-5,2,-24,.
CC(=O)CCc1ccc(OCCCCN2CCC(Cc3ccccc3)CC2)cc1,0%,-94*,27,-4,i
CCCc1ncc(CN2CCCC(C(=O)Nc3ccc(-c4cccc(OC)c4)cc3)C2)cn1 (stereo not drawn),3%,-2,7,-14,i
CC1=C(c2ccc(C)c(C)c2)S(=O)(=O)N=C1N1CCC(C(=O)NCc2ccc(Cl)cc2)CC1,1%,.,.,?,.
O=C(Nc1cccc2ccccc12)/C(=C\c1cccc([N+](=O)[O-])c1)NC(=O)c1cccs1,4%,-86*,-103*,-16,i
Cc1ccc(C(=O)OCC(=O)Nc2cccc(Br)c2)s1,.,-10,2,6,i
CNC(=O)c1nc(C)n(-c2cc(Cl)ccc2Cl)n1,0%,1,-14,-12,i
O=C(NCCCN1CCOCC1)c1onc(CSc2ccccc2)c1C(=O)NCCCN1CCOCC1,.,10,10,.,i
SMILES,RXFP1 ag,KCNH2 3.1 block,KCNH2 WT inh,RXFP1 antag,pAkt inh
COc1ccc(-n2c(=O)c3ccccc3n(CC(=O)NC3CCCC3)c2=O)cc1,0%,1,-3,-2,-105%*
Cc1ccc(NS(=O)(=O)c2cc(C(=O)N3CCc4ccccc4C3)ccc2Cl)cc1,0%,0,-261*,-16,i
O=C(c1ccc2c(c1)OCCO2)C1CCN(C(=O)c2ccc(F)c(F)c2)CC1,3%,-2,-1,13,.
CC(C)NC(=O)C12CC3CC(C1)CC(C(=O)NC(C)C)(C3)C2,1%,-88*,16,-4,i
Cc1oc(-c2ccccc2Cl)nc1CS(=O)CC(=O)NC1CC1 (stereo not drawn),4%,8,-261*,-7,.
CN(C)S(=O)(=O)c1cccc(NC(=S)Nc2cccc3cnccc23)c1,-5%,9,-7,-71*,i
O=C(OCC(=O)N1CCN(c2ccccc2)CC1)c1cccc(Cl)c1,1%,-2,7,-19,-113%*
CSc1cccc(NC(=S)N(Cc2ccc(C)cc2)Cc2cccnc2)c1,1%,-89*,9,-13,i
Cc1nn(CCc2nn[nH]n2)c2nc(-c3ccc(Br)cc3)cc(C(F)(F)F)c12,14µM*,-4,-3,3,i
CCn1c(SCC(=O)Nc2ccc(NC(C)=O)cc2)nc2c1c(=O)n(C)c(=O)n2C,16µM*,13,0,23,i
CCCCn1c(N)c(N(CC(C)C)C(=O)c2ccncc2)c(=O)[nH]c1=O,0%,9,4,-10,i
COc1cccc(CN2CCC(C(=O)Nc3ccc(-c4cccc(C)c4)cc3)CC2)c1O,1%,-95*,-8,-10,i
Cc1cccc(NC(=O)/C(=C/c2cccc([N+](=O)[O-])c2)NC(=O)c2cccs2)c1,0%,-10,31,9,i
CC(=O)c1ccc(NC(=O)c2cnn(-c3cccc(F)c3)c2-n2cccc2)cc1,1%,.,.,-68*,.
Brc1ccc2c(c1)OCCOCCOc1cc(Br)ccc1OCCOCCOCCO2,0%,-96*,-88*,-38,i
O=C(O)c1ccc(N2C(=O)c3cccc4c(C(=O)O)ccc(c34)C2=O)cc1,?,-22,9,26,i
CCCCC(NC(=O)Cc1c(C)c2cc3c4c(oc3cc2oc1=O)CCCC4)C(=O)O (stereo not drawn),1%,-3,-151*,2,i
COc1ccc(CN(C(=O)CSc2nnc(-c3c[nH]c4ccccc34)o2)c2ccc(F)cc2)cc1OC,1%,-5,-280*,-16,i
CC(NC(=O)c1ccco1)C(=O)OCC(=O)c1ccc(Cl)s1 (stereo not drawn),10%,-4,-224*,3,i
COc1nnc(-c2ccc(N3CCCCC3)c(NC(=O)c3ccc(C)cc3)c2)c2ccccc12,9%,.,.,.,.
CCC1C(=NO)C(CC)C(c2ccccc2)NC1c1ccccc1 (stereo not drawn),-1%,-5,5,-74*,i
N#Cc1ccccc1COC(=O)CCCC1=NS(=O)(=O)c2ccccc2N1,2%,5,3,-14,i
Cc1cc2nc(SCC(=O)Nc3ccccc3C(=O)O)[nH]c2cc1C,-1%,-138*,6,?,i
CN(C)CCCN(C(=O)c1ccc2ccccc2c1)c1nc2cc3c(cc2s1)OCO3,0%,-11,20,-61*,i
COc1ccc(Nc2c(-c3ccc(C)cc3)nc3cnccn23)cc1,2%,-86*,-10,-1,i
CCn1cc(/C=C/C(=O)NCc2c(C)nn(C)c2C)cn1,-4%,-20,9,-1,-107%*
